Rab9 promoter act: activators of Rab9 promoter. Potency, µM (top dose mostly 9.22 µM), for inactives: at the top dose activation, negative = inhibition, actives largely listed as activators. 320,000 compounds, 2.8% hits. Huh7 Rab9 promoter-luciferase reporter, luminescence, 24 h; note: % of control where 0% means no effect; nearly all actives have a fitted effect of over 60% in size
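Huh7 cells stably carrying a Rab9 promoter-luciferase reporter, 1500 cells per well in OP-MEM I with 10% FBS, treated with compound 24 hours at 37C. Luciferase activity read by luminescence after 10 minutes with Amplite reagent.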
FLuc modulator: inhibits or activates purified firefly luciferase, miR-21 counter-screen; 360,000 compounds, 6.9% hits; purified FLuc, Km substrates, luminescence inhibition; P08659; Potency, µM (doses to about 57.5 µM), without a hit: at the highest dose activity change, negative = inhibition, usual class: inhibitors;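 note: plate controls were vehicle for no effect and reference inhibitor for full effect; nearly all actives have a fitted effect of over 55% in size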
Target sequence (P08659 whole entry, looked up): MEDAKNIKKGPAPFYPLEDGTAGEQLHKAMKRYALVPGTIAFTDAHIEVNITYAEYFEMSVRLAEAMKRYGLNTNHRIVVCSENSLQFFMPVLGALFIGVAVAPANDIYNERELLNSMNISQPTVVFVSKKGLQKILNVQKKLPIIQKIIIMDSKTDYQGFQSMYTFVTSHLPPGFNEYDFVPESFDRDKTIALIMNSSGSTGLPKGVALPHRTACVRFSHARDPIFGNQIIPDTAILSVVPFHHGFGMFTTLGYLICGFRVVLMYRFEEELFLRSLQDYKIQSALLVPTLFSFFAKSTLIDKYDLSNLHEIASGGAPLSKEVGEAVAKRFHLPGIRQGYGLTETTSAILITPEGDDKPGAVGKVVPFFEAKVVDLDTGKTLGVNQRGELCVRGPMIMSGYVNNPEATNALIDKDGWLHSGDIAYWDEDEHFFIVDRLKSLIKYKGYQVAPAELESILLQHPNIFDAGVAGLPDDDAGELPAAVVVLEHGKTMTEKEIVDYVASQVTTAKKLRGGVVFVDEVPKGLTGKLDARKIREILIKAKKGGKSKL
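Purified P. pyralis luciferase, 10 nM final, with Km-level 10 uM D-luciferin and 10 uM ATP in 50 mM Tris acetate pH 7.5, 10 mM Mg acetate, 0.01% Tween-20, 0.05% BSA; 6-point qHTS titration about 60 µM downward; luminescence read.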
KinaseGlo FLuc: Kinase-Glo luciferase inhibition (counter-screen); Q27757; Kinase-Glo luciferase, ATP luminescence, 8 min; Potency, µM (top dose mostly 38.3 µM), for the others: at the top dose activity change, negative = inhibition, usual class: inhibitors; 200,000 compounds, 0.28% hits; AID 1379; note: % is set by controls: 0 for no effect and ±100 for the full control effect; nearly all actives have a fitted effect of over 60% in size
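Recombinant Kinase-Glo luciferase, 10 uM ATP (linear range), luciferin; imidazole pH 7.2 / KCl / MgCl2 / Tween / BSA buffer; 8 min RT; luminescence.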
SMN2 splice enh: increases expression of the SMN2 splice variant. Potency, µM (series often up to 46.1 µM), for the others: top-dose activity change, positive = activation, most hits filed as activators. HEK293 SMN2-luciferase splicing reporter, luminescence, 30-36 h. AID 1458. 210,000 compounds, 2.8% hits; note: % of control where 0% means no effect; nearly all actives have a fitted effect of over 55% in size
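qHTS luciferase splicing reporter: luminescence rises when SMN2 exon 7 is included in transfected HEK293 cells. Compound exposure lasted 30-36 h at 37C, with 4.5 mM final sodium butyrate as control, followed by a ONE-Glo read.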
ELG1 genotox: induces genotoxicity in HEK293T cells with luciferase-tagged ELG1; Potency, µM (titrated, usually from 46 µM), inactives show at the highest dose activity change, positive = activation, hits mostly activators; 330,000 compounds, 1.3% hits; AID 504466; HEK293T ELG1-luciferase reporter, luminescence, 16 h; note: % of control where 0% means no effect; nearly all actives have a fitted effect of over 60% in size
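Step 1: seed 2,000 HEK293T ELG1-luciferase cells per well. Step 2: add compound or DMSO, incubate 16 hr at 37 °C. Step 3: ONE-Glo, 30 min at room temperature, read luminescence.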
NPC1 prom act: activators of NPC1 promoter; Huh7 NPC1 promoter luciferase reporter, 24 h; Potency, µM (doses to about 9.22 µM), for inactives: top-dose activation, most hits filed as activators; 320,000 compounds, 2.4% hits; note: % of control where 0% means no effect; nearly all actives have a fitted effect of over 60% in size
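Compounds in DMSO were transferred onto Huh7 NPC1-luciferase reporter cells pre-incubated 2 h; after 24 h at 37 °C, Amplite reagent was dispensed and luminescence recorded 10 min later.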
Active calls of the source: *; ? = inconclusive; . = not tested or not shown; [ ] = dose if it differs, or a comment. A selection: hits, their analogues and other compounds. The true share with any hit is near 7.4%. Calls come from the whole dose curve; as a rule, active = well fitted curve in the direction sought with a large enough effect; inconclusive = small, poorly fitted or top-dose-only effect, or another doubt; inactive = no such curve, though single readings can be large; an effect the other way counts as inactive or inconclusive. Potency is the fitted concentration of half-maximal effect.

SMILES	Rab9 promoter act	FLuc modulator	KinaseGlo FLuc	SMN2 splice enh	ELG1 genotox	NPC1 prom act
CCOC(=O)c1sc(N)c(C(=O)OCC)c1C	?	21.3µM*	.	.	?	?
CCCn1c(N)c(N(CCOC)C(=O)c2ccc([N+](=O)[O-])cc2Cl)c(=O)[nH]c1=O	8.0%	0.9%	.	.	-1.9%	0.9%
CCCCC(CC)CNC(=O)C(=O)c1ccccc1NC(C)=O (configuration not stated)	-0.5%	-2.2%	0.8%	-21.2%	-2.3%	1.3%
C/C(=N/NC(=O)c1ccoc1C)c1ccc(N2CCOCC2)cc1	21.6%	?	-11.3%	?	?	15.6%
COc1cc(/C=N/Nc2nc3ccccc3[nH]2)ccc1O	2.6%	4.78µM*	-9.2%	62.9%	?	4.0%
CCOC(=O)CC(NS(=O)(=O)Cc1ccccc1)c1ccc(C)cc1 (configuration not stated)	-11.0%	-3.1%	5.4%	-28.4%	-2.7%	-0.3%
CN1C(=O)/C(=N/OC(=O)c2ccccc2)c2ccccc21	-3.5%	7.57µM*	-1.5%	-8.0%	0.0%	-5.3%
CC(C)(C#CCN1CCCCC1)OCCOC(c1ccccc1)c1ccccc1	-3.9%	-2.4%	-3.6%	.	-7.9%	-0.9%
COc1ccc(/C(C)=N/NC(=O)c2ccc(NS(=O)(=O)c3cccs3)cc2)cc1	-2.9%	21.3µM*	.	.	1.8%	2.4%
NNC(=O)[C@@H](O)[C@H](O)C(=O)NN	.	.	-3.7%[7.66 µM]	-13.0%[9.22 µM]	.	.
COc1ccc(C2=NS(=O)(=O)N(C)C(C(=O)N3CCCCC3C)=C2)cc1 (configuration not stated)	0.3%	-13.9%	.	.	-2.5%	-0.3%
CCONc1ncnc2nonc12	-4.0%	0.0%	-0.9%	2.6%	-3.3%	1.0%
CCOC(=O)c1c(C)nc(C)c2c(=O)oc3ccccc3c12	22.6%	16.9µM*	-1.6%	13.7%	-11.0%	-3.1%
Cc1cccc(-c2nc(-c3ccc4c(c3)[nH]c(=O)n4C)no2)c1	.	1.1%	.	.	.	.
Cc1ccc(Nc2c(-c3ccc(C)o3)nc3cnccn23)cc1	3.8%	-16.6%	-3.6%	9.8%	?	-5.8%
Cc1ccc2nc(C)cc(N/N=C/c3cccc(O)c3)c2c1	-0.7%	0.3%	.	.	-2.3%	-0.5%
O=C(CCCc1ccccc1)c1ccc2c(c1)OCCO2	-21.4%	0.0757µM*	-27.1%	-40.9%	?	-28.2%
Cc1cccc(CSc2ccc(-c3ccco3)nn2)c1	?	12µM*	-1.6%	?	?	?
CN(/N=C/c1cc(Cl)ccc1O)C1=NS(=O)(=O)c2ccccc21	1.4%	0.1%	.	.	-5.1%	-0.1%
C=CCNC(=O)c1onc(CSc2cc(C)ccc2C)c1C(=O)O	-3.2%	-11.7%	-1.1%	31.6µM*	-3.8%	-3.9%
O=C(/C=C/c1ccco1)Nc1ccc(CN2CCOCC2)cc1	2.82µM*	6.01µM*	.	.	?	1.41µM*
Cc1ccc(-c2[nH]ncc2C(=O)c2ccccc2C)c(O)c1	12.7%	-3.1%	.	.	12.9%	-10.4%
Cc1ccc(OCCn2nc3ccccc3n2)c(C)c1	18.2%	?	2.4%	3.3%	18.4µM*	12.0%
Cc1ccc(C(=O)CC(=O)c2ccccc2)cc1	2.24µM*	9.53µM*	.	.	24.8%	2.51µM*
Cc1ccc(S(=O)(=O)/N=C(/Sc2ccccc2C(=O)O)c2ccccc2)cc1	2.4%	-4.0%	.	.	1.5%	-0.6%
SMILES	Rab9 promoter act	FLuc modulator	KinaseGlo FLuc	SMN2 splice enh	ELG1 genotox	NPC1 prom act
COCCN(CC1CCCN(C2Cc3ccccc3C2)C1)C(=O)CCC(N)=O (configuration not stated)	-2.8%	3.9%	.	.	-7.5%	12.3%
O=C(CN1C(=O)NC2(CCCCCC2)C1=O)c1ccc(OC(F)F)cc1OC(F)F	1.8%	4.3%	.	.	-4.3%	2.2%
CC(=O)c1cccc(NC(=O)COC(=O)COc2ccccc2C)c1	-3.0%	-8.3%	-0.2%	4.5%	0.2%	-3.0%
O=C(NCc1ccccc1)c1ccc(CNS(=O)(=O)c2ccc(Br)cc2)cc1	.	-9.1%	.	-7.0%	.	.
Cc1ccc(N=Nc2c(N)nn(-c3ccccc3)c2N)cc1	?	6.01µM*	-2.2%	10µM*	?	?
COc1ccccc1CCC(=O)Oc1ccc(C#N)cc1OC	-2.7%	21.3µM*	.	.	11.6%	-3.4%
CCN(CC)c1ccc(C(=O)n2cnc3ccccc32)cc1	?	5.36µM*	1.3%	1.8%	6.8%	?
O=[N+]([O-])c1ccccc1Sc1nccn1Cc1ccccc1	6.2%	-0.2%	11.4%	15.2%	-1.0%	-4.1%
COc1ccc(/C=N/c2nc3ccccc3n2C)cc1OC	-4.1%	0.757µM*	?	-21.2%	-2.6%	0.6%
COc1ccc(N=NC2=C(O)CC(C)(C)CC2=O)cc1	16.3%	13.5µM*	-8.8%	?	?	3.55µM*
O=C(Nc1ccccc1)c1ccccc1O	25.7%	10.7µM*	8.1%	-4.3%	?	26.4%
O=C1C=C(c2ccc(C(=O)O)cc2)C[C@@H](c2ccc3c(c2)OCO3)C1	-0.3%	?	.	.	12.8%	?
CC(=O)C1CCCN(C(=O)c2ccc3nc(Cc4cccc(Cl)c4)oc3c2)C1 (configuration not stated)	2.8%	5.5%	.	.	-2.7%	3.3%
c1ccc(-c2noc(-c3ccno3)n2)nc1	28.4%	-10.1%	.	.	8.8%	16.2%
CC(=O)c1ccc(OCCCC(=O)Nc2ccc3c(c2)OCCO3)cc1	8.8%	-1.7%	.	.	16.3%	0.6%
Cc1cc(C)n(-c2ccc(C(=O)Nc3ccc(C)c(S(=O)(=O)N(C)C)c3)cc2)n1	-20.3%	16.9µM*	-0.4%	-14.7%[1.84 µM]	-9.8%	-4.1%
O=c1c(N2CCCCC2)coc2ccccc12	27.5%	?	-6.9%	.	?	22.2%
COc1ccc(NC(=O)c2oc3ccccc3c2NC(=O)C2CCCO2)cc1OC (configuration not stated)	?	?	-2.3%	?	-0.2%	24.3%
Cc1nc2cc(NC(=O)NCc3ccco3)ccc2n1C	?	?	-6.4%	?	14.6µM*	26.9%
Cn1c(/N=C/c2cccs2)nc2ccccc21	-7.8%	1.07µM*	?	0.3%	2.1%	-1.6%
COc1ccc(S(=O)(=O)Nc2cccc(-c3ccc(N4CCCCCC4)nn3)c2)cc1F	.	5.36µM*	.	.	.	.
CCOC(=O)c1c(NC(=S)NC(C)=O)sc(C)c1C	3.2%	2.9%	-1.4%	5.7%	1.3%	-4.1%
CN(/N=C/c1cccnc1)c1cnc2ccccc2n1	2.82µM*	5.36µM*	-0.1%	11.2µM*	?	?
O=[N+]([O-])c1ccc(N=Nc2ccc(O)cc2O)cc1	13.1%	6.01µM*	?	-16.4%	10.1%	1.1%
CC(C)(C)N1C(=O)[C@H]2[C@@H](c3ccc(Br)cc3)N3C(=O)N(c4ccccc4)C(=O)[C@@]3(C)[C@H]2C1=O	-1.3%	1.2%	.	.	-2.0%	0.3%
COc1cc2cc(C(=O)N/N=C/c3ccccc3Cl)[nH]c2cc1OC	-3.2%	16.9µM*	.	.	-4.9%	-4.5%
CCCn1cnc2cc(NCc3cccc(OC)c3)ccc21	?	16.9µM*	-2.0%	12.6µM*	15.9%	?
